The panel holds about 83,000 compounds, 20% with a hit somewhere; the sample as a whole holds those more often.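 The test compound was applied at a single concentration to cells in 96-well plates for 48 hours, and percent growth was recorded.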 Values without a mark were called inactive. Calls of active or inactive are those of the source. How the source made its calls: active means growth percent below 10; inactive means the rest.

The experiment deals with SK-MEL-28 melanoma. Put plainly: NCI-60 one-dose screen, 48 h (100 = growth as untreated, 0 = no growth, -100 = all killed). The note with it: 10 µM unless noted.
`C#C[C@]1(O)CC[C@H]2[C@@H]3CC=C4c5sc(N(C)c6ccccc6)nc5CC[C@]4(C)[C@H]3CC[C@@]21C`: the growth is 76.9%.

For the compound `CC(=O)c1c([Si](C)(C)C)c2cc(C#N)ccn2c1C(=O)c1ccc(Br)cc1`, the growth was 92.1%.

For `O=C(CSc1nc2ccccc2c(=O)n1-c1ccc(Cl)c(Cl)c1)Nc1ccc(S(=O)(=O)Nc2ccc(Cl)nn2)cc1`, the growth was 96.3%.

For the compound `C#CCN(C)CCCOc1ccc(NCc2ccc(/C=C/C(=O)NO)cc2)cc1Cl`, the growth is -14.4% (active).

For `O=C(NNc1nc2cc(F)cc(F)c2n2cccc12)c1cccnn1`, the growth is 23.9%.

Consider `COc1ccc(/C(=N\NC(N)=S)c2ccc(Cl)cc2)cc1OC`, for which the growth is 47.6%.

With `COc1ccc(-c2c(C(N)=O)c(N)n(Cc3nc4ccccc4[nH]3)c(=O)c2C#N)c(OC)c1`, the growth is 109%.

Consider `Cc1cc(Br)ccc1-n1cc(C#N)c(N)c1C(=O)c1ccc(Br)cc1`, for which the growth is 102%.

As to `CN1CCN(Cc2ccc(NC(=O)c3cncc(C#Cc4cnc(N)nc4)c3)cc2C(F)(F)F)CC1`, the growth is 2.04% (active).

Take `CCOC(=O)c1c(NC(=O)c2ccc(C(F)(F)F)cc2)sc2c3c(ccc12)OCN(C)C3`: the growth was 95.8%.

With `O=C1CSC(c2cn(-c3ccccc3)nc2-c2ccc(Cl)cc2)N1c1ccccc1` (centres undefined), the growth was 118%.

With `COc1ccc(-c2c3c(cn2Cc2cccc(OC)c2)-c2oncc2CCC3)cc1`, the growth is 110%.

With `C#C[C@]1(O)CC[C@H]2[C@@H]3CC=C4c5sc(Nc6ccc(C)cn6)nc5CC[C@]4(C)[C@H]3CC[C@@]21C`, the growth was -72.4% (active).

Regarding `CCCCCCOC(=O)c1cc(-c2ccc(F)cc2)nc2ccccc12`, the growth was 107%.

With `CN1CCN(c2ccc(Nc3nc(NCCNS(=O)(=O)c4ccccc4)c4sccc4n3)cc2)CC1`, the growth is 104%.

Turning to `CN1CCN(Cc2ccc(NC(=O)c3cncc(C#Cc4cnc5ccc(O[C@@H]6CCOC6)nn45)c3)cc2C(F)(F)F)CC1`, the growth is -82.4% (active).

As for `CC(C)(C)Nc1nc2c(OCCc3ccccc3)cccn2c1-c1ccc([N+](=O)[O-])cc1`, the growth was 76.2%.

For `N#Cc1c(-c2cccs2)cc(-c2cnccn2)nc1SCC(=O)N/N=C/c1ccc(Cl)cc1`, the growth is 110%.

Turning to `CN(C)CCCOc1ccc(C(=C(c2ccccc2)C2CCCC2)c2ccc(OCCCN(C)C)cc2)cc1`, the growth is -96.4% (active).

Regarding `N#Cc1nc(-c2ccc(Cl)cc2)oc1N1CCC(S(=O)(=O)N2CCOCC2)CC1`, the growth was 101%.

In the case of `CC(=O)C1=C(C)NC(NNc2ccccc2)=NC1c1ccc([N+](=O)[O-])cc1` (centres undefined), the growth is 102%.

Take `COC(=O)c1ccc(NC2=C(Cl)C(=O)C(C)=C(C)C2=O)cc1`: the growth is 75.9%.

Take `C=C(C=O)[C@@H]1CC[C@]2(C(=O)O)CC[C@]3(C)C(CC[C@@H]4[C@@](C)(CCC#N)[C@H](C(=C)C=O)CC[C@]43C)[C@@H]12` (some centres undefined): the growth was -5.57% (active).

`CCOC(=O)C1=C(C)NC(C)=C(C(=O)OC(C)C)C1c1cccc(C#N)c1` (centres undefined): the growth was 105%.

Regarding `CC1(C)CC[C@]23CC[C@]4(C)[C@H](CC[C@@H]5[C@@]6(C)CC[C@H](NCO)C(C)(C)[C@@H]6CC[C@]54C)[C@H]2[C@H]1OC3`, the growth is 89.5%.

Turning to `COc1ccc(C(=NNS(=O)(=O)c2ccc(C)cc2)c2ccccc2)cc1OC`, the growth was 108%.

For `COc1cccc2c1C=CC1(O2)Oc2cccc(OC)c2C=C1C` (centres undefined), the growth is 58.4%.

With `Cc1csc(/N=C(N)/N=C(\N)c2cccnc2)n1`, the growth was 65.3%.

Consider `Cc1ccc(/C=N/Nc2nc(Nc3ccccc3)nc(Nc3ccc(S(N)(=O)=O)cc3)n2)cc1`, for which the growth was 75.7%.

As for `CCCC[n+]1ccc(SCC(=O)n2ccc3ccccc32)c2ccccc21`, the growth is 109%.

Consider `O=[N+]([O-])c1ccc(NC(=S)NNC(=S)Nc2ccc(Br)cc2)cc1`, for which the growth is 102%.

Regarding `CCOP(=O)(OCC)OC[C@]12CCC(C)(C)CC1C1=CC[C@@H]3[C@@]4(C)CCCNC(C)(C)[C@@H]4CC[C@@]3(C)[C@]1(C)CC2` (some centres undefined), the growth is 101%.

Consider `CNC(=O)Nc1ccc(Nc2cc(-c3ccc(-n4cccn4)cc3)[nH]n2)c(C)c1`, for which the growth was 114%.

In the case of `O=C(CCCCCCNC(=O)c1csc(Br)n1)NO`, the growth was 29.3%.

Regarding `NS(=O)(=O)c1ccc(Nc2nc(N/N=C/c3ccc4c(c3)OCO4)nc(Nc3ccccc3)n2)cc1`, the growth was 67.5%.

`CCc1cc2c(cc1Cl)nc1c(=O)[nH]c(=O)nc-1n2CCOCC(C)C`: the growth is 87%.

Regarding `COc1cc(C(=O)c2cc(C(C)=O)c3cccc(C)n23)cc(OC)c1OC`, the growth was 61.8%.

`Nc1ncc(-c2ccc3ncnc(NCc4ccccc4)c3c2)cn1`: the growth was 57.6%.

Turning to `COc1ccc2c(c1)c(-c1nn3cc(-c4ccncc4)nc3s1)cn2C`, the growth is 114%.

(Values after PubChem BioAssay (NCI).)
